Many of the other results were omitted from the sample, so hits are more common in it than they were.
TbREL1 primary: TbREL1 inhibition, primary screen; P86926; TbREL1 RNA ligation, FRET fluorescence; inhibition, % at 9.66 µM; actives 0.49% (n = 89,000); AID 1117264;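 active means inhibition above the mean inhibition across all screened compounds plus 3 SD, cut at about 11% in these data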;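 further: 0% = plate median of test wells and 100% = NSC42067 control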
Target sequence (P86926 whole entry, looked up): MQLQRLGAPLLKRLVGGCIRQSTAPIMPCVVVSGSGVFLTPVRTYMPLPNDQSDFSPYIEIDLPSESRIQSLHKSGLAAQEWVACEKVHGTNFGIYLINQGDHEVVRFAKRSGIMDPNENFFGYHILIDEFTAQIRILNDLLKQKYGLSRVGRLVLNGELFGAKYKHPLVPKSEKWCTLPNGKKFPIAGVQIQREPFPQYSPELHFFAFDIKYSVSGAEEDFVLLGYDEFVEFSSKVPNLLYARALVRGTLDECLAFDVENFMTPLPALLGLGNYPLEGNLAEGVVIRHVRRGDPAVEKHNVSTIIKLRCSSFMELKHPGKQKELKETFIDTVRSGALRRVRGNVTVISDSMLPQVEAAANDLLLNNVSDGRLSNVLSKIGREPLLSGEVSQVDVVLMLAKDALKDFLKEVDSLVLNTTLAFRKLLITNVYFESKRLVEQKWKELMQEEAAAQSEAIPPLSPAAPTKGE
Starred values were filed as active, the others as inactive.

SMILES | TbREL1 primary
COCCCNC(=O)c1ccc(Cn2c(=O)c3ccccc3n(Cc3ccc(Br)cc3)c2=O)cc1 | -1
CCCOc1ccc(F)cc1-c1cc(C(=O)Nc2ccc(OC)c(OC)c2)[nH]n1 | 16*
O=C(c1ccco1)N1CCN=C1SCc1cccc(F)c1 | 1
O=C1CCC[C@H]2C[C@H](NCc3cccc(F)c3)CC[C@]23CCCN13 | 5
O=C(NCc1ccc(C(=O)NCC2CCCO2)cc1)c1cccc(Br)c1 (stereo not given) | -2
Cn1cccc1C(=O)N1CCN(S(=O)(=O)c2ccc([N+](=O)[O-])cc2)CC1 | -1
COC(=O)C1=C(C)N(Cc2cccc(C(F)(F)F)c2)C(=NCc2ccc(C(F)(F)F)cc2)NC1c1ccc(C(F)(F)F)cc1 (stereo not given) | 8
COc1ccc(Br)cc1CNc1ccc(O)cc1 | 24*
Cc1c(NC(=O)CN2CC(C)OC(C)C2)c(=O)n(-c2ccccc2)n1C (stereo not given) | 13*
CNc1nc(NCc2ccccc2)c2sccc2n1 | 5
Cn1cccc1CC(=O)NN=Cc1cccc(F)c1 | 1
Cc1ccc(SCCC(=O)Nc2c(C)n(C)n(-c3ccccc3)c2=O)cc1 | -1
CC1=NN(c2ccccc2)C(=O)/C1=C\c1cc(C)n(C)c1C | -10
COc1ccccc1NS(=O)(=O)c1cccc(C(=O)NCc2ccccn2)c1 | 2
Cc1ccc2c(c1)C1CS(=O)(=O)N(Cc3ccccc3)C(=O)N1C2 (stereo not given) | 2
COc1cccc(C2NC(=S)N(Cc3ccc(F)cc3)C(C)=C2C(C)=O)c1 (stereo not given) | -7
N#Cc1c(Cl)c(Cl)c2nnc(-c3ccc(Br)cc3)n2c1Cl | 16*
CC(=O)c1ccc(N2CCN(S(=O)(=O)c3ccc4c(c3)C(Cl)(Cl)C(=O)N4)CC2)cc1 | 11*
COC(=O)[C@H](Cc1ccc(O)cc1)NC(=O)Cn1ccc(NC(=O)OCc2ccccc2)nc1=O | 0
CN(C)CCCN(C(=O)c1ccc2c(c1)CCCC2)c1nc2cc3c(cc2s1)OCO3 | 7
COC(=O)C1=C(C)N(CCCC(=O)O)C(=O)NC1c1ccc(C(F)(F)F)cc1 (stereo not given) | 1
Cc1cc(C)cc(N(CC(=O)NC2CCC(C)CC2)S(=O)(=O)c2ccc(Br)s2)c1 (stereo not given) | 3
N#Cc1ccccc1NC(=S)Nc1ccc(F)cc1 | 3
COc1ccc(NC(=O)CC2C(=O)N(c3ccc(OC)cc3)C(=O)N2C(C)C)cc1 (stereo not given) | 2
O=S(=O)(O)c1cc(O)c2cc(Nc3ccccc3)ccc2c1 | 14*
SMILES | TbREL1 primary
Nc1ccc(S(=O)(=O)O)cn1 | 1
COCCCNCCCCOc1ccc(C)cc1[N+](=O)[O-] | 3
CN(C)c1ncc(C2=C(Cl)C(=O)C(N3CCCC3)=C(Cl)C2=O)s1 | 69*
O=C(Nc1ccccc1)N1CCN(c2ccc(F)cc2)CC1 | 2
CCCCNc1c(-c2ccc(SC3CCCCC3)c(OC)c2)nc2ccc(Cl)cn12 | 25*
COc1ccc(CN2CCC(CNC(=O)NC3CCCC3)CC2)cc1 | 4
CCC(=O)N1CCCC1(C)C(=O)Nc1ccc(C)c(C)c1 (stereo not given) | 1
COC(=O)C1=C(C)N(Cc2ccc(Cl)cc2)C(=S)NC1c1cccc(OC)c1 (stereo not given) | -7
COP(=O)(O)C(C)NC(=O)OCc1ccccc1 (stereo not given) | 1
CCOC(=O)N1CCN(C(=O)C[C@@H]2C[C@]3(C(=O)OCC)CCC4=C3N(CCC4)C2=O)CC1 | 5
COC(=O)c1ccc2nc(-c3ccc(C)cc3)c(Cc3cccc(F)c3)n2c1 | 7
CC1(C)OC(=O)C2=C(C[C@@H](CCC(F)(F)F)O[C@H]2c2ccc(F)cc2)O1 | -3
O=C(CCCCCN1C(=O)C2C3C=CC(C3)C2C1=O)Nc1cc(F)cc(F)c1 (stereo not given) | -2
O=C(c1cccnc1)N1CCN(C(=O)c2ccco2)CC1 | 2
CCCCCCSc1cc(-c2nc3ccc(Cl)cn3c2NC2CCCCC2)ccc1OC | -2
O=C(Cc1cccs1)N/N=C/c1ccccn1 | 3
COc1ccc(C2C(C(=O)Nc3c(C)cccc3C)CCC(=O)N2c2ccc(OC)cc2)cc1 (stereo not given) | 6
COc1ccc(C=Nn2c(-c3ccccc3F)n[nH]c2=S)cc1OCc1ccccc1 | -3
CC(C)CNC(=O)COC(=O)c1c2c(nc3ccccc13)/C(=C\c1cccs1)CC2 | -4
CCCCn1nnnc1C(c1cc2ccccc2o1)N1CCN(c2cc(C)nc3ccccc23)CC1 (stereo not given) | 4
COC(=O)[C@]12C[C@H](CC(=O)NCCC(C)C)C(=O)N(Cc3cccc4ccccc34)C1=C[C@H](C(C)(C)C)O[C@@H]2C | 4
COc1ccc(OC)c(NC(=O)O[C@@H]2CC[C@@]34CCCN3C(=O)CCC[C@H]4C2)c1 | -1
OCc1ccnc2c(O)cccc12 | 0
CN(CCC#N)C(=O)COC(=O)c1c2c(nc3ccccc13)/C(=C/c1ccco1)CC2 | 21*
C#CCOCCOCCOCCNc1nc(N2CCN(C(=O)CCCCCCCCCCNC(=O)[C@H](CCCCN)n3cc(CCO)nn3)CC2)nc(N2CCN(C(=O)CCCCCCCCCCNC(=O)[C@H](CCCCN)n3cc(CCCC(=O)O)nn3)CC2)n1 | 12*
SMILES | TbREL1 primary
O=C(c1ccc(Br)o1)N1CCN(Cc2ccc3c(c2)OCO3)CC1 | 27*
COCCCNC(=O)[C@@H](Cc1ccccc1)NC(=O)[C@H]1O[C@@H](n2ccc(=O)[nH]c2=O)[C@H](O)[C@@H]1O | 2
Cc1nc2ccc(NS(=O)(=O)c3ccc(F)cc3F)cc2s1 | 2
CCCNC(=O)c1ccc2nc(-c3ccccc3)c(-c3ccccc3)nc2c1 | -1
O=c1c2c(O)cc(O)cc2oc2c(O)ccc(O[C@H]3O[C@@H](CO)[C@H](O)[C@@H](O)[C@@H]3O)c12 | 5
COC(=O)C(C[N+](=O)[O-])C1=C(O)CC(C)(C)CC1=O (stereo not given) | -3
c1ccc(C2CCC3(CC2)CCC3NCc2cccs2)cc1 (stereo not given) | 3
Cn1c(COc2ccccc2)nnc1SCC(=O)Nc1ccc(S(=O)(=O)Nc2nccs2)cc1 | -3
Nc1nc(Nc2cccc(Cl)c2)nc(NCc2ccco2)c1[N+](=O)[O-] | 11*
C#CCOCCOCCOCCNc1nc(N2CCOCC2)nc(N2CCN(C(=O)[C@H](CCCCN)n3cc(CCC(=O)O)nn3)CC2)n1 | 1
Fc1ccc(-c2n[nH]c(=S)n2N=Cc2cccc(OCc3ccccc3)c2)cc1 | -4
O=c1c(OC2OC(CO)C(O)C(O)C2O)c(-c2ccc(O)c(O)c2)oc2cc(O)cc(O)c12 (stereo not given) | 92*
CCCCN1C(Nc2ccccc2)=NC[C@@H]1Cc1ccccc1 | 2
CC1(C)CC(=O)N(CC(=O)N2CCN(Cc3ccccc3)CC2)c2ccccc2S1(=O)=O | -1
COC(=O)C1=C(C)N(Cc2ccccc2)C(=S)NC1c1ccc(-c2ccccc2)cc1 (stereo not given) | -6
C=CCn1c(Cc2cccs2)nnc1SCC(=O)Nc1ccc(OCc2ccccc2)cc1 | 3
C=CCc1cccc(CNc2ccc(Br)cc2)c1O | -3
O=S(=O)(c1ccc(F)cc1)N1CCC(N2CCCCCC2)CC1 | 1
N#CCSc1nc2ccccc2o1 | 5

Compound activity: PubChem, The Scripps Research Institute Molecular Screening Center
